# From PubChem BioAssay AID1159580 (chemical genetic matrix, 2015)
# The whole screen tested about 5,500 compounds, of which about 2,000 (36%) were called active. Roughly 18% stayed inconclusive and do not appear here. Some of the results follow. Values without a mark were called inactive. No stated cut-off is given here; in the data, active means normalized growth mostly below about 0.91 (no sharp cut-off); inconclusive means no clear call, values can overlap the other calls; inactive means mostly above about 0.92.
# Assay: chemical genetic growth profiling, strain panel (AID 1159580);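 further: tested at 20 µM; growth read once vehicle control cultures reached saturation at 30 °C; 1 = growth at the plate median or of vehicle wells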
# Conditions: growth OD
# [1] = S. cerevisiae deletion strains, locus YBR229C, strain ROT2, stronger effect = lower value
# [2] = S. cerevisiae deletion strains, locus YDL101C, strain DUN1, stronger effect = lower value
# [3] = S. cerevisiae deletion strains, locus YDR150W, strain NUM1, stronger effect = lower value
# [4] = S. cerevisiae deletion strains, locus YEL061C, strain CIN8, stronger effect = lower value
# [5] = S. cerevisiae deletion strains, locus YHR030C, strain SLT2, stronger effect = lower value
# [6] = S. cerevisiae deletion strains, locus YJR043C, strain POL32, stronger effect = lower value
# [7] = S. cerevisiae deletion strains, locus YLR039C, strain RIC1, stronger effect = lower value
# [8] = S. cerevisiae deletion strains, locus YLR262C, strain YPT6, stronger effect = lower value
# [9] = S. cerevisiae deletion strains, locus YMR307W, strain GAS1, stronger effect = lower value
# [10] = S. cerevisiae deletion strains, locus YNL153C, strain GIM3, stronger effect = lower value
# [11] = S. cerevisiae deletion strains, locus YPL241C, strain CIN2, stronger effect = lower value
# [12] = S. cerevisiae deletion strains, locus YGR078C, strain PAC10, stronger effect = lower value
# [13] = S. cerevisiae deletion strains, locus YMR263W, strain SAP30, stronger effect = lower value
# [14] = S. cerevisiae deletion strains, locus YNL322C, strain KRE1, stronger effect = lower value
structure (smiles),measurement,setting,value
Oc1cc(O)cc(/C=C/c2ccccc2)c1,normalized growth,"S. cerevisiae deletion strains, locus YBR021W, strain FUR4, stronger effect = lower value",1.1
same,normalized growth,[1],1
same,normalized growth,"S. cerevisiae deletion strains, locus YCL029C, strain bik1, stronger effect = lower value",0.973
same,normalized growth,"S. cerevisiae deletion strains, locus YDL035C, strain GPR1, stronger effect = lower value",1.01
same,normalized growth,"S. cerevisiae deletion strains, locus YDL074C, strain BRE1, stronger effect = lower value",0.983
same,normalized growth,[2],0.978
same,normalized growth,"S. cerevisiae deletion strains, locus YDL185W, strain tfp1, stronger effect = lower value",0.959
same,normalized growth,"S. cerevisiae deletion strains, locus YDL192W, strain arf1, stronger effect = lower value",0.977
same,normalized growth,"S. cerevisiae deletion strains, locus YDR101C, strain arx1, stronger effect = lower value",1.04
same,normalized growth,[3],0.998
same,normalized growth,"S. cerevisiae deletion strains, locus YDR162C, strain NBP2, stronger effect = lower value",0.996
same,normalized growth,"S. cerevisiae deletion strains, locus YDR318W, strain mcm21, stronger effect = lower value",0.965
same,normalized growth,"S. cerevisiae deletion strains, locus YDR388W, stronger effect = lower value",0.987
same,normalized growth,"S. cerevisiae deletion strains, locus YDR502C, strain sam2, stronger effect = lower value",0.962
same,normalized growth,[4],1
same,normalized growth,"S. cerevisiae deletion strains, locus YER110C, stronger effect = lower value",0.977
same,normalized growth,"S. cerevisiae deletion strains, locus YER155C, strain BEM2, stronger effect = lower value",0.995
same,normalized growth,"S. cerevisiae deletion strains, locus YER167W, strain BCK2, stronger effect = lower value",1.01
same,normalized growth,"S. cerevisiae deletion strains, locus YGL078C, strain dbp3, stronger effect = lower value",0.953
same,normalized growth,"S. cerevisiae deletion strains, locus YGL086W, strain mad1, stronger effect = lower value",0.995
same,normalized growth,"S. cerevisiae deletion strains, locus YGL248W, strain PDE1, stronger effect = lower value",0.957
same,normalized growth,"S. cerevisiae deletion strains, locus YGR135W, strain pre9, stronger effect = lower value",0.921
same,normalized growth,"S. cerevisiae deletion strains, locus YGR252W, strain gcn5, stronger effect = lower value",0.88
same,normalized growth,[5],1
same,normalized growth,"S. cerevisiae deletion strains, locus YHR079C, strain IRE1 (second series), stronger effect = lower value",0.976
same,normalized growth,"S. cerevisiae deletion strains, locus YHR094C, strain hxt1, stronger effect = lower value",0.987
same,normalized growth,"S. cerevisiae deletion strains, locus YHR129C, strain ARP1, stronger effect = lower value",0.99
same,normalized growth,"S. cerevisiae deletion strains, locus YHR200W, strain rpn10, stronger effect = lower value",0.981
same,normalized growth,"S. cerevisiae deletion strains, locus YIL066C, strain RNR3, stronger effect = lower value",1.01
same,normalized growth,"S. cerevisiae deletion strains, locus YIL073C, strain SPO22, stronger effect = lower value",0.963
same,normalized growth,"S. cerevisiae deletion strains, locus YIL125W, strain kgd1, stronger effect = lower value",1.01
same,normalized growth,"S. cerevisiae deletion strains, locus YIR030C, strain dcg1, stronger effect = lower value",0.983
same,normalized growth,"S. cerevisiae deletion strains, locus YJL095W, strain BCK1, stronger effect = lower value",0.961
same,normalized growth,"S. cerevisiae deletion strains, locus YJL134W, strain LCB3, stronger effect = lower value",1.01
same,normalized growth,"S. cerevisiae deletion strains, locus YJL168C, strain set2, stronger effect = lower value",0.974
same,normalized growth,"S. cerevisiae deletion strains, locus YJL187C, strain SWE1 (second series), stronger effect = lower value",0.966
same,normalized growth,[6],1.03
same,normalized growth,"S. cerevisiae deletion strains, locus YKL009W, strain mrt4, stronger effect = lower value",0.964
same,normalized growth,"S. cerevisiae deletion strains, locus YKL068W, stronger effect = lower value",0.994
same,normalized growth,"S. cerevisiae deletion strains, locus YKL085W, strain MDH1 (second series), stronger effect = lower value",0.994
same,normalized growth,"S. cerevisiae deletion strains, locus YKL085W, strain MDH1, stronger effect = lower value",0.994
same,normalized growth,"S. cerevisiae deletion strains, locus YKR001C, strain vps1, stronger effect = lower value",0.987
same,normalized growth,[7],1.03
same,normalized growth,"S. cerevisiae deletion strains, locus YLR058C, strain SHM2, stronger effect = lower value",0.996
same,normalized growth,"S. cerevisiae deletion strains, locus YLR102C, strain apc9, stronger effect = lower value",0.992
same,normalized growth,[8],1.02
same,normalized growth,"S. cerevisiae deletion strains, locus YLR268W, strain sec22, stronger effect = lower value",1.02
same,normalized growth,"S. cerevisiae deletion strains, locus YLR330W, strain CHS5, stronger effect = lower value",0.993
same,normalized growth,"S. cerevisiae deletion strains, locus YLR342W, strain FKS1 (second series), stronger effect = lower value",1.07
same,normalized growth,"S. cerevisiae deletion strains, locus YLR371W, strain rom2, stronger effect = lower value",0.933
same,normalized growth,"S. cerevisiae deletion strains, locus YLR418C, strain cdc73, stronger effect = lower value",0.797 (active)
same,normalized growth,"S. cerevisiae deletion strains, locus YML016C, strain PPZ1, stronger effect = lower value",0.998
same,normalized growth,"S. cerevisiae deletion strains, locus YML032C, strain rad52, stronger effect = lower value",0.993
same,normalized growth,"S. cerevisiae deletion strains, locus YML124C, strain tub3, stronger effect = lower value",0.982
same,normalized growth,"S. cerevisiae deletion strains, locus YMR078C, strain ctf18, stronger effect = lower value",0.984
same,normalized growth,"S. cerevisiae deletion strains, locus YMR223W, strain ubp8, stronger effect = lower value",0.977
same,normalized growth,[9],1
same,normalized growth,"S. cerevisiae deletion strains, locus YNL067W, strain RPL9B, stronger effect = lower value",0.968
same,normalized growth,"S. cerevisiae deletion strains, locus YNL128W, strain TEP1, stronger effect = lower value",0.977
same,normalized growth,[10],0.96
same,normalized growth,"S. cerevisiae deletion strains, locus YNL233W, strain BNI4, stronger effect = lower value",0.981
same,normalized growth,"S. cerevisiae deletion strains, locus YNL250W, strain rad50, stronger effect = lower value",0.935
same,normalized growth,"S. cerevisiae deletion strains, locus YNL271C, strain bni1, stronger effect = lower value",0.984
same,normalized growth,"S. cerevisiae deletion strains, locus YNL298W, strain CLA4, stronger effect = lower value",1.02
same,normalized growth,"S. cerevisiae deletion strains, locus YNL307C, strain MCK1, stronger effect = lower value",0.991
same,normalized growth,"S. cerevisiae deletion strains, locus YNR052C, strain pop2, stronger effect = lower value",0.977
same,normalized growth,"S. cerevisiae deletion strains, locus YOL006C, strain TOP1, stronger effect = lower value",1.15
same,normalized growth,"S. cerevisiae deletion strains, locus YOL012C, strain htz1",1.16
same,normalized growth,"S. cerevisiae deletion strains, locus YOL147C, strain pex11, stronger effect = lower value",0.977
same,normalized growth,"S. cerevisiae deletion strains, locus YOR061W, strain CKA2, stronger effect = lower value",1.01
same,normalized growth,"S. cerevisiae deletion strains, locus YOR069W, strain VPS5, stronger effect = lower value",0.989
same,normalized growth,"S. cerevisiae deletion strains, locus YOR136W, strain idh2, stronger effect = lower value",0.984
same,normalized growth,"S. cerevisiae deletion strains, locus YOR144C, strain elg1, stronger effect = lower value",0.999
same,normalized growth,"S. cerevisiae deletion strains, locus YOR184W, strain ser1, stronger effect = lower value",1.05
same,normalized growth,"S. cerevisiae deletion strains, locus YOR316C, strain cot1, stronger effect = lower value",0.984
same,normalized growth,[11],1
same,normalized growth,"S. cerevisiae deletion strains, locus YPR119W, strain clb2, stronger effect = lower value",0.978
same,normalized growth,"S. cerevisiae deletion strains, locus YPR141C, strain kar3, stronger effect = lower value",0.969
same,normalized growth,"S. cerevisiae deletion strains, locus YPR163C, strain tif3, stronger effect = lower value",0.99
same,normalized growth,"S. cerevisiae deletion strains, locus YPR167C, strain met16, stronger effect = lower value",0.957
same,normalized growth,"S. cerevisiae deletion strains, strain wtn01, stronger effect = lower value",1
same,normalized growth,"S. cerevisiae strains, strain wild type, stronger effect = lower value",1.01
Oc1cc(O)cc(/C=C/c2ccc(O)c(O)c2)c1,normalized growth,"S. cerevisiae deletion strains, locus YAL040C, strain CLN3, stronger effect = lower value",1.01
same,normalized growth,"S. cerevisiae deletion strains, locus YCL061C, strain MRC1 (second series), stronger effect = lower value",0.992
same,normalized growth,"S. cerevisiae deletion strains, locus YDR363W, strain ESC2, stronger effect = lower value",0.955
same,normalized growth,[12],0.691 (active)
same,normalized growth,[13],1.01
same,normalized growth,[9],0.979
same,normalized growth,"S. cerevisiae deletion strains, locus YNL175C, strain NOP13, stronger effect = lower value",0.71 (active)
same,normalized growth,"S. cerevisiae deletion strains, locus YNL197C, strain WHI3, stronger effect = lower value",1
same,normalized growth,[14],0.989
same,normalized growth,"S. cerevisiae deletion strains, locus YOR083W, strain WHI5 (second series), stronger effect = lower value",0.993
O=C(O)CCS(=O)(=O)/C=C/c1ccccc1,normalized growth,"S. cerevisiae deletion strains, locus YAL013W, strain DEP1, stronger effect = lower value",0.995
same,normalized growth,[1],0.989
same,normalized growth,"S. cerevisiae deletion strains, locus YCL061C, strain MRC1, stronger effect = lower value",1
same,normalized growth,[2],1.04
same,normalized growth,[3],0.984
same,normalized growth,[4],1
same,normalized growth,[12],1.02
same,normalized growth,[5],0.996
same,normalized growth,"S. cerevisiae deletion strains, locus YHR087W, strain rtc3, stronger effect = lower value",1.01
same,normalized growth,"S. cerevisiae deletion strains, locus YJL187C, strain SWE1, stronger effect = lower value",0.992
same,normalized growth,[6],0.989
same,normalized growth,"S. cerevisiae deletion strains, locus YJR075W, strain HOC1, stronger effect = lower value",1
same,normalized growth,"S. cerevisiae deletion strains, locus YKL190W, strain CNB1, stronger effect = lower value",0.979
same,normalized growth,[7],0.989
same,normalized growth,"S. cerevisiae deletion strains, locus YLR058C, strain SHM2 (second series), stronger effect = lower value",0.982
same,normalized growth,"S. cerevisiae deletion strains, locus YLR085C, strain ARP6, stronger effect = lower value",0.988
same,normalized growth,[8],1
same,normalized growth,"S. cerevisiae deletion strains, locus YML094W, strain GIM5, stronger effect = lower value",1.11
same,normalized growth,"S. cerevisiae deletion strains, locus YMR219W, strain ESC1, stronger effect = lower value",0.991
same,normalized growth,[13],0.955
same,normalized growth,[9],0.951
same,normalized growth,[10],1.01
same,normalized growth,"S. cerevisiae deletion strains, locus YNL298W, strain CLA4 (second series), stronger effect = lower value",0.997
same,normalized growth,[14],0.992
same,normalized growth,"S. cerevisiae deletion strains, locus YNR030W, strain Alg12, stronger effect = lower value",1.03
same,normalized growth,"S. cerevisiae deletion strains, locus YPL055C, strain LGE1, stronger effect = lower value",1.02
same,normalized growth,[11],1.12
same,normalized growth,"S. cerevisiae deletion strains, locus YPR135W, strain CTF4, stronger effect = lower value",1.08
